Measles inh: inhibitors of measles virus growth in infected cells. infected Vero cells, GFP fluorescence, 64 h; hits give low values. z-score (concentration not given with the values). hit rate 0.1% among 33,000; in the data active = z-score below about -3
Numbers without * were called inactive. This excerpt belongs to a sample that is enriched for hits.

SMILES	Measles inh
CC(C)CN1C(=O)C2CC=CCC2C1=O (stereo unspecified)	-0.61
O=C(c1cccc2ccccc12)n1c(=O)oc2ccccc21	-0.03
CC1CCC(C(=O)NC(C(=O)NCc2ccccn2)C(C)C)CC1 (stereo unspecified)	-3.1*
COc1ccc(CC(=O)Nc2ccc(S(=O)(=O)Nc3nc(C)cc(C)n3)cc2)cc1	1.5
O=C(O)C1Cc2c([nH]c3ccccc23)C(c2ccc(O)c(O)c2)N1 (stereo unspecified)	0.3
Cc1cccc2oc(-c3cc(N=Cc4ccc(Br)cc4)ccc3O)nc12	-0.43
COc1ccc(-c2cc(=O)[nH]c(Sc3c(-c4ccccc4)c4cc(Cl)ccc4[nH]c3=O)n2)cc1	-3.3*
CCCCOc1ccc(N2C(=O)C3C4C=CC(C4)C3C2=O)cc1 (stereo unspecified)	-3.3*
O=c1c2c3c(sc2n2c(=S)[nH]nc2n1Cc1ccccc1)CCC3	-0.75
O=C1CS/C(=N/C(=O)N2c3ccccc3Sc3ccccc32)N1	2.1
CC1CC(C)CN(C(C(=O)Nc2ccc(C(C)C)cc2)c2ccc3c(c2)OCO3)C1 (stereo unspecified)	2.1
COc1ccc([N+](=O)[O-])cc1NC(=O)c1cccc(F)c1	-5.2*
Cc1cc(N2CCN(C)CC2)nc2ccc(NC(=O)c3cccc(C(F)(F)F)c3)cc12	0.66
CCS(=O)(=O)N1CCC(C(=O)NC2CCCCCC2)CC1	-0.46
Cc1cc(N2CCN(C)CC2)nc2ccc(NC(=O)Cc3cccc(C(F)(F)F)c3)cc12	-3.1*
COc1ccc(C2CC(c3c(-c4ccccc4)c4cc(Cl)ccc4[nH]c3=O)=NN2C(=O)CCC(=O)O)cc1 (stereo unspecified)	-0.07
C=CCn1c(SCC(=O)Nc2ccc(Cl)cc2)nc2sc3c(c2c1=O)CCCC3	-0.42
Cc1ccc(NC(=O)C2C3NC(=S)NC2(C)Oc2ccccc23)c(C)c1 (stereo unspecified)	-0.17
CC1CCN(S(=O)(=O)N2CCC(C(=O)NCc3ccccn3)CC2)CC1	0.27
CCOC(=O)C1=NNC2C(=O)N(c3c(C)cc(C)cc3C)C(=O)C12 (stereo unspecified)	1.8
CC1CCc2c(sc3ncnc(N4CCN(CCO)CC4)c23)C1 (stereo unspecified)	-0.1
Cc1ccnc(NC(c2ccncc2)c2ccc3ccc(C)nc3c2O)c1 (stereo unspecified)	0.46
CCC1CCCCN1C(=O)c1ccc(N2CC3CC(C2)c2cccc(=O)n2C3)c(NC(=O)c2ccncc2)c1 (stereo unspecified)	0.63
CC(=O)Oc1cccc(C=Cc2nc3ccccc3c(=O)n2-c2cccc(Cl)c2C)c1	0.93
Cc1ccccc1C(=O)N1CCC(C(=O)Nc2ccccc2C(F)(F)F)CC1	0.84
SMILES	Measles inh
COc1cccc2cc(-c3cn(-c4cccc(Br)c4)c(=S)[nH]3)c(=O)oc12	-0.07
N#Cc1ccc(N2C(=O)C3C4C=CC(C4)C3C2=O)cc1 (stereo unspecified)	0.54
O=C(Nc1ccc(Cl)cn1)C1CCCN(S(=O)(=O)c2cccc3nsnc23)C1 (stereo unspecified)	-1.3
CCOC(=O)c1c(C)oc2c1c(C(c1ccc(Cl)cc1)N1CCOCC1)c(O)c1ccccc12 (stereo unspecified)	-0.44
CCc1nc(Oc2ccc3ccc(=O)oc3c2)c2c3c(sc2n1)CCCC3	-0.47
CC(=O)NC(c1ccccc1)c1cc(Cl)c2cccnc2c1O (stereo unspecified)	-0.77
Cc1ccc(C(=O)Oc2ccc(Oc3ncc(Cl)cc3Cl)cc2)cc1[N+](=O)[O-]	-0.54
Cc1nn(C)c(C)c1S(=O)(=O)N1CCN(Cc2ccc3c(c2)OCO3)CC1	-0.78
CCCN(CCC)c1ncnc2c1cnn2-c1cccc(C)c1	-0.76
O=C(Nc1ccc(Cc2ccncc2)cc1)c1ccc2ccccc2n1	-0.2
O=c1[nH]c2ccc(Cl)cc2c(-c2ccccc2)c1SCCO	-0.29
C=C1CSc2nc(=O)c3c4c(sc3n21)CCC4	-3.1*
Cc1nc2sc3c(c2c(=O)[nH]1)CCC3	0.5
COCCN1C(=O)c2ccccc2C(C(=O)N(C)Cc2ccccc2)C1c1cn(C)c2ccccc12 (stereo unspecified)	0.51
Cc1cc(C)nc(NS(=O)(=O)c2ccc(Br)cc2)n1	-3.1*
CC1CCC(C(=O)NC(C(=O)Nc2ccc(C(C)C)cc2)C(C)C)CC1 (stereo unspecified)	-0.83
COc1ccc(Cn2c(=S)[nH]c3cc(C(=O)NCc4ccccc4Cl)ccc3c2=O)cc1	0.14
CCC(C)c1ccc(NC(=O)C(C)Oc2cccc(Cl)c2)cc1 (stereo unspecified)	-0.89
Cc1ccnc(NS(=O)(=O)c2ccc(NC(=O)C(Sc3ccccc3)c3ccccc3)cc2)n1 (stereo unspecified)	1.3
Cn1cccc1CN1CCN(C(=O)c2cccc(Cl)c2)CC1	0.75
COc1ccccc1NC(=O)c1cccc([N+](=O)[O-])c1	-0.86
O=C1CSC(c2ccc(OC(F)F)cc2)N1c1ccc(Oc2ccccc2)cc1 (stereo unspecified)	-0.03
COc1ccc(NC(=O)c2cc(-c3ccc(Cl)cc3)on2)cc1	0.12
COc1ccc([N+](=O)[O-])cc1NC(=O)c1cccc(C(=O)Nc2cc([N+](=O)[O-])ccc2OC)c1	-0.38
CCOc1cc(C(NC(=O)CC)c2cc([N+](=O)[O-])c3cccnc3c2O)ccc1O (stereo unspecified)	-0.83
SMILES	Measles inh
COc1cccc(C(=O)Nc2ccc(S(=O)(=O)Nc3nc(C)cc(C)n3)cc2)c1	0.58
CCOc1cccc2c1OC1(C)NC(=S)NC2C1C(=O)Nc1ccc(C)cc1C (stereo unspecified)	0.33
CCCCNC(=O)Cn1cnc2scc(-c3ccccc3)c2c1=O	0.73
CC12CC(NC(=O)N1c1ccc(C(=O)NCc3ccccn3)cc1)c1ccccc1O2 (stereo unspecified)	-0.61
Cc1cc(NC(=O)CCN2CCCCC2)no1	-1.2
O=C(CNS(=O)(=O)c1cccc2nonc12)N1CCN(c2ccc(F)cc2)CC1	-0.43
CCCCN(C)C(=O)c1c[nH]n2c(=O)c(Cc3ccc(F)cc3)c(C)nc12	0.46
CC(=O)NC(c1ccc(C)cc1)c1cc([N+](=O)[O-])c2cccnc2c1O (stereo unspecified)	-3.4*
Cc1ccc(C2Nc3ccccc3-c3nnc(SCc4ccccc4)nc3O2)s1 (stereo unspecified)	0.25
COc1ccc(Cl)cc1NS(=O)(=O)c1cnc[nH]1	0.18
C=CCOC(=O)C1=C(C)Nc2nc3ccccc3n2C1c1ccc(Br)cc1 (stereo unspecified)	-0.54
O=C(Nc1cc(Cl)ccc1O)c1cnn2c1NC(c1cccs1)CC2C(F)(F)F (stereo unspecified)	-1.6
CCN1CCN(c2cc(C)c3cc(NC(=O)Cc4cccc(C)c4)ccc3n2)CC1	-1.5
N#Cc1c(-c2ccc(F)cc2)cc(-c2ccco2)nc1SCC(=O)Oc1ccccc1	6.1
CC1=C(C(=O)OC2CCCCC2)C(c2ccccc2OC(C)C)C2=C(CC(C)(C)CC2=O)N1 (stereo unspecified)	-0.05
CCOc1ccc(NC(=O)CC23CC4CC(CC(C4)C2)C3)cc1	-0.82
COc1cc(NC(=O)c2ccc(Cl)c([N+](=O)[O-])c2)ccc1NC(=O)c1cc2ccccc2o1	-1.1
CCOCCn1cnc2sc(C(=O)N3CCC(C(=O)OCC)CC3)c(C)c2c1=O	-0.32
COc1ccc(C(=O)Nc2ccc(Br)cn2)cc1	2.1
Cc1noc(C)c1S(=O)(=O)N1CCC(C(=O)N2CCN(c3ccccc3F)CC2)CC1	0.42
COc1ccc(S(=O)(=O)CCC(=O)Nc2ccc(Br)cc2C)cc1	-0.72
CCOC(=O)c1cnc2cc(Cl)c(OC)cc2c1Nc1cccc(C(F)(F)F)c1	-0.09
Cc1ccc(-n2ncc3c(=O)[nH]c(SCC(=O)N4CCc5ccccc54)nc32)cc1	-0.13
CC(C)CC(=O)N1CCN(Cc2cccnc2)CC1	1.2

Bioassay records from PubChem.
